Usually inhibition stands for the percentage by which the read-out fell short of the control.

Data on 15 molecules can be found in PubChem BioAssay AID1026 (Columbia University Molecular Screening Center, 2008).

This test addresses Bifunctional epoxide hydrolase 2 (Homo sapiens) (UniProt P34913). Nature of the test: sEH inhibitor concentration-response potency, dose response, biochemical, human sEH, fluorescence, Infinite200 (AID 1026). Conditions: recombinant human sEH, fluorogenic substrate, at 0.2 µM, active compounds read high.

A number with no mark means an inactive call. How the calls were made is not given here.

Sequence of Bifunctional epoxide hydrolase 2 (Homo sapiens) (P34913 whole entry, looked up): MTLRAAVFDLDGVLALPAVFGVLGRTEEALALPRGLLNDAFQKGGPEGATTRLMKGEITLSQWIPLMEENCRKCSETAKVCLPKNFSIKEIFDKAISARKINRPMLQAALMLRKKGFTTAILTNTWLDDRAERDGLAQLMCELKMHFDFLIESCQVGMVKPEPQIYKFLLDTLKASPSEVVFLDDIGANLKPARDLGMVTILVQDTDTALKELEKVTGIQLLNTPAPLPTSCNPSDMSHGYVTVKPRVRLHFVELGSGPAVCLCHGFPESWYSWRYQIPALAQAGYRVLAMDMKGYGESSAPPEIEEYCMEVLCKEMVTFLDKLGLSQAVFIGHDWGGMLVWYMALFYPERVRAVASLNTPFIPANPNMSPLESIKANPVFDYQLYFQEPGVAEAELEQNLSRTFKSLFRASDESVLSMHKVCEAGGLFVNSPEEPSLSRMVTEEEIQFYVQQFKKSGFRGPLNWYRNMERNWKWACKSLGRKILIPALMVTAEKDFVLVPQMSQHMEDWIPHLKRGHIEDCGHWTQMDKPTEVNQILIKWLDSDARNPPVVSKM

For the molecule `CC(C)(C)n1nnnc1CN1CCC(NC(=O)NC2CCCCC2)CC1`, the inhibition was 70.3%.

Consider `CCCCCC(=O)Nc1ccc2oc(-c3cncc(Br)c3)nc2c1`, for which the inhibition was 51.2%. As for `O=C(CN1C(=O)c2ccccc2S1(=O)=O)Nc1ccc(S(=O)(=O)N2CCCCC2)cc1`, the inhibition is 49.9%. On to `CCC(CC)NC(=O)COC(=O)c1ccc(OCC(=O)Nc2ccccc2OC)c(OC)c1`, for which the inhibition was 48.6%.

`O=C(c1ccc2c(=O)n(Cc3ccc4c(c3)OCO4)c(=S)[nH]c2c1)N1CCCCC1`: the inhibition is 47.4%. Regarding `O=C(NCCC1=CCCCC1)C1CCCN(S(=O)(=O)c2ccccc2)C1` (stereo not given), the inhibition was 48.7%. To `O=C(CCSc1ccc(Cl)cc1)NC12CC3CC(CC(C3)C1)C2` belongs 46.4%. To `O=C(CCCN1C(=O)c2ccccc2C1=O)Nc1ccc(S(=O)(=O)N2CCCCC2)cc1` belongs 58%. Regarding `CCc1cccc(NC(=O)NC2CCCCC2)c1`, the inhibition was 70.5%.

In the case of `O=C(NC1CCCCC1)NC1CC2CCC(C1)N2Cc1nnnn1Cc1ccc2c(c1)OCO2` (stereo not given), the inhibition is 74.2%.

In the case of `COc1ccc(N2CCC(CNC(=O)Nc3cccc(OC)c3)C2)cc1` (stereo not given), the inhibition is 44.5%. The result for `Cc1ccc(SCCC(=O)NCCSCc2ccccc2C)cc1` reads 52.5%; that for `O=C(Nc1ccc(OC(F)F)cc1)Nc1cccc(C(F)(F)F)c1`, 63.2%; that for `CCOc1ccc(NC(=O)Nc2ccc(N(C)C(C)=O)cc2)cc1`, 54.1%. The result for `CC(C)CN1C(=O)c2ccc(C(=O)NCc3ccc4c(c3)OCO4)cc2C1=O` reads 56%.
